Results filed as inconclusive are left out. The source made the active and inactive calls. Calls follow the shape of the dose curve; as a rule, active = well fitted inhibition curve with a large enough effect in the signal ratio in the repeat runs (not every such curve was filed as active); inconclusive = weak or mixed curves; inactive = flat fitted curve, though single readings scatter; the % refers to the signal ratio. Where a SMILES comes first, the peptide text is derived from it. [ ]: non-standard residue; d: D form. pGlu = O=C1CC[C@@H](C(=O)O)N1
Molecular target: Progesterone receptor (Homo sapiens) (UniProt P06401)
Experiment: qHTS assay to identify small molecule antagonists of the progesterone receptor (PR) signaling pathway (AID 1346795)
Settings: PR-UAS-bla HEK293T, beta-lactamase FRET ratio, 16 h; series mostly up to 92.4 µM; activity change, negative = inhibition: at the top concentration
Description: National Center for Advancing Translational Sciences [NCATS]
NIH Chemical Genomics Center [NCGC]
U.S. Environmental Protection Agency [EPA]
National Institutes of Environmental Health Sciences [NIEHS]
National Toxicology Program [NTP]
U.S. Food and Drug Administration [FDA]
Progesterone receptor (PR), a nuclear hormone receptor, plays an important role in development, metabolic homeostasis and reproduction. […] Endocrine disrupting chemicals (EDCs) and their interactions with steroid hormone receptors like PR causes disruption of normal endocrine function. To identify the compounds that inhibit PR signaling, a PR-UAS-bla GripTite cell line i.e. PR-UAS-bla HEK293T (Invitrogen, Carlsbad, CA, USA) containing a beta-lactamase reporter gene under the control of an Upstream Activator Sequence (UAS) was used to screen Tox21 10K compound library.
Tox21 Assay Protocol Summary:
PR-UAS-bla HEK293T cells were dispensed at 3,000 cells/4 uL of assay medium containing 2% charcoal stripped FBS per well into black wall/clear-bottom 1536-well plates using a Multidrop Combi (ThermoFisher Scientific, Waltham, MA) dispenser. After the assay plates were incubated at a 37C and 5% CO2 for 6 hr, 23 nL of compounds dissolved in DMSO, positive controls or DMSO only was transferred to the assay plate by a Pintool station (Kalypsys, San Diego, CA), followed by addition of 1 uL (1nM as final concentration) of Promegestone (R5020) in assay medium using a BioRAPTR FRD (Flying Reagent Dispenser, Aurora Discovery, San Diego, CA). The plates were incubated at 37C and 5% CO2 for 16 hr. Then 1 uL of LiveBLAzer B/G FRET substrate was added using a FRD. After the plates were incubated at room temperature for 2 hours, fluorescence intensity was measured by an Envision plate reader (PerkinElmer, Shelton, CT).
% is scaled to controls: 0 for no effect and ±100 for the full control effect.

Progesterone receptor (Homo sapiens), sequence (P06401 whole entry, looked up): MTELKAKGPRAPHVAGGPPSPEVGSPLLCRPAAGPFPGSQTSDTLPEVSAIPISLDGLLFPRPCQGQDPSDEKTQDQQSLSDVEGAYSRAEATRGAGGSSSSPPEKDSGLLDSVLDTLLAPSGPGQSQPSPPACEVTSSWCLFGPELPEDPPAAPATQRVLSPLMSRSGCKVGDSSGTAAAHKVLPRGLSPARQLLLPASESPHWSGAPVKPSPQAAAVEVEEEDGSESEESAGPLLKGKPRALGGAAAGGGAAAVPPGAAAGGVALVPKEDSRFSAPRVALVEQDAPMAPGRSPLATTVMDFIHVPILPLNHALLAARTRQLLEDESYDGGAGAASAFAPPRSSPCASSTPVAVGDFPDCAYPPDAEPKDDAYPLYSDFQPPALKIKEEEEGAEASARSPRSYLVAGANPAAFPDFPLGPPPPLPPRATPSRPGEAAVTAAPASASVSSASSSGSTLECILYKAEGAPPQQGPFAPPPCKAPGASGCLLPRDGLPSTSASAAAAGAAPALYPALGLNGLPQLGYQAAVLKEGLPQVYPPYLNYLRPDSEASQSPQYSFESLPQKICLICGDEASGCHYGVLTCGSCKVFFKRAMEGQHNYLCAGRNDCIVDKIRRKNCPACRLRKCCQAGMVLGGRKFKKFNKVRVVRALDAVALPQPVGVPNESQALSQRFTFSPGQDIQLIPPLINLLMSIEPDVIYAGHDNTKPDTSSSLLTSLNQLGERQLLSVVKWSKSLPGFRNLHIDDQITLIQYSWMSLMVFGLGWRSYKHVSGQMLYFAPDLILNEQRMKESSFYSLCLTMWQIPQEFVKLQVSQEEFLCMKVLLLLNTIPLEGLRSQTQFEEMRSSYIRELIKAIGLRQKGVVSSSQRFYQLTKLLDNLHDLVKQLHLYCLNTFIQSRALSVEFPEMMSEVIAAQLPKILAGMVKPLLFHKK

Row | SMILES | activity change, negative = inhibition
1 | CCCO[Si](OCCC)(OCCC)OCCC | -0.186% (inactive)
2 | CO[C@@]1(NC(=O)C(C(=O)O)c2ccc(O)cc2)C(=O)N2C(C(=O)O)=C(CSc3nnnn3C)CO[C@@H]21 (stereo not given in full) | 12.8% [at 42.5 µM] (inactive)
3 | CO[C@@]1(NC(=O)CSC[C@@H](N)C(=O)O)C(=O)N2C(C(=O)O)=C(CSc3nnnn3C)CS[C@@H]21 | 4.69% [at 42.5 µM] (inactive)
4 | CC(C)(C)C(=O)Oc1ccc(S(=O)(=O)Nc2ccccc2C(=O)NCC(=O)O)cc1 | 13.9% [at 42.5 µM] (inactive)
5 | CCCC(=O)O[C@]1(C(=O)CC)CC[C@H]2[C@@H]3CCC4=CC(=O)CC[C@]4(C)[C@H]3[C@@H](O)C[C@@]21C | 1.55% [at 42.5 µM] (inactive)
6 | O=C(O)CC(C(=O)O)S(=O)(=O)O (stereo not given) | 4.83% (inactive)
7 | CCOC(=O)C(=O)CCCCCCl | 10.5% [at 42.5 µM] (inactive)
8 | COc1ccnc(CS(=O)c2nc3cc(OC(F)F)ccc3[nH]2)c1OC (stereo not given) | -10.4% (inactive)
9 | CCCC[N+](C)(CCCC)CCCC | 14.7% (inactive)
10 | CCCn1cc[n+](C)c1C | -0.419% (inactive)
11 | CN(C)C(=O)Oc1cccc([N+](C)(C)C)c1 | 0.259% [at 42.5 µM] (inactive)
12 | CCNC(=O)[C@@H]1CCCN1C(=O)[C@H](CCCN=C(N)N)NC(=O)[C@H](CC(C)C)NC(=O)CNC(=O)[C@H](Cc1ccc(O)cc1)NC(=O)[C@H](CO)NC(=O)[C@H](Cc1c[nH]c2ccccc12)NC(=O)[C@H](Cc1cnc[nH]1)NC(=O)[C@@H]1CCC(=O)N1 ([pGlu]HWSYGLRP-NHEt) | 7.79% [at 42.5 µM] (inactive)
13 | CCCCN1C=CN(C)C1 | 3.82% [at 18.9 µM] (inactive)
14 | CCCCN(CCC(=O)OCC)C(C)=O | 6.73% (inactive)
15 | CC12CCC(C(=O)C1=O)C2(C)C (stereo not given) | 3.3% (inactive)
16 | CC(CO)(CO)[N+](=O)[O-] | 3.3% (inactive)
17 | COCCOC[C@H](CC1(C(=O)NC2CCC(C(=O)O)CC2)CCCC1)C(=O)Oc1ccc2c(c1)CCC2 (stereo not given in full) | 12.5% (inactive)
18 | C[N+]1(C)CCCC(OC(=O)C(O)(c2ccccc2)c2ccccc2)C1 (stereo not given) | 1.21% [at 42.5 µM] (inactive)
19 | CC(CC=O)CC(C)(C)C (stereo not given) | -3.95% (inactive)
20 | NC(=O)Cc1cccc2ccccc12 | -1.96% (inactive)

Row | SMILES | activity change, negative = inhibition
21 | C=CC(=O)OCCCl | -7.62% (inactive)
22 | O=C1CCCCCCCCCCCCCCO1 | 2.32% (inactive)
23 | C=C(C)C(=O)OCC1CCCO1 (stereo not given) | 7.27% (inactive)
24 | Nc1ccncc1N | 2.63% [at 42.5 µM] (inactive)
25 | CC1(C)OC[C@@H](COC(=O)CCc2ccc(OC[C@@H](O)CNCCNC(=O)N3CCOCC3)cc2)O1 | 11.6% [at 42.5 µM] (inactive)
26 | CC(C)NNC(=O)c1ccncc1 | 0.629% [at 42.5 µM] (inactive)
27 | CCCCCCCCCCCCSC | 7.38% (inactive)
28 | CCCCCC(C)N (stereo not given) | -0.263% [at 42.5 µM] (inactive)
29 | Nc1c2c(nc3c1CCC3)CCCC2 | 6.84% [at 42.5 µM] (inactive)
30 | CCN[C@H]1C[C@H](C)S(=O)(=O)c2sc(S(N)(=O)=O)cc21 | 0.0044% [at 42.5 µM] (inactive)
31 | Cc1coc2ccccc2c1=O | 2.83% [at 42.5 µM] (inactive)
32 | CCOC(=O)c1cnc2c(cnn2CC)c1NN=C(C)C | 2.42% [at 42.5 µM] (inactive)
33 | [O-][n+]1cccc(CO)c1 | 2.32% [at 42.5 µM] (inactive)
34 | CCO[Si](OCC)(OCC)c1ccccc1 | 11.7% (inactive)
35 | O=C(O)c1cn(C2CC2)c2cc(N3CCNCC3)c(F)cc2c1=O | 18.3% [at 42.5 µM] (inactive)
36 | CCCOC(=O)CC | 5.03% (inactive)
37 | N[C@H](C(=O)O)[C@@H](O)c1ccc(O)c(O)c1 | 6.85% [at 42.5 µM] (inactive)
38 | COc1ccc2cc1Oc1cc3c(cc1OC)CC[N+](C)(C)[C@H]3Cc1ccc(cc1)Oc1c(OC)c(OC)cc3c1[C@@H](C2)[N+](C)(C)CC3 | 9.22% [at 42.5 µM] (inactive)
39 | CC(C)COC(=O)c1ccc(N)cc1 | -17% [at 42.5 µM] (inactive)
40 | CO[Si](C)(OC)c1ccccc1 | -17.4% (inactive)

From PubChem BioAssay (Tox21)
